# Laboratory results as given in PubChem BioAssay.
# Calls of active or inactive are those of the source.
# What was measured:
# [1] = A549 cell viability effects, profiling panel, calcein-AM fluorescence, 48 h, basal (AID 1162); conditions: higher = more signal
# [2] = adipocyte viability effects, profiling panel, cell-based, 3T3-L1 adipocytes, calcein-AM fluorescence, 48 h, basal (AID 1163); conditions: 3T3-L1 adipocytes viability, higher = more signal
# [3] = HepG2 cell viability effects, profiling panel, calcein-AM fluorescence, 48 h, basal (AID 1164); conditions: higher = more signal
# [4] = MM1S cell viability effects, profiling panel, calcein-AM fluorescence, 48 h, basal (AID 1165); conditions: higher = more signal;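 also: viability of MM1S multiple myeloma cells under basal unstimulated conditions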
# [5] = basal RPMI8226 viability, no added stimulus, profiling panel, cell-based, calcein-AM fluorescence, 48 h, PK04 Diversity Set (AID 1166); conditions: RPMI8226 myeloma viability, higher = more signal;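 also: cells grown under basal conditions without added stimulus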
# [6] = basal HepG2 mitochondrial membrane potential changes, profiling panel, cell-based, JC-1 fluorescence, 24 h, 100 nL compound (AID 1167); conditions: higher = more signal
# [7] = basal 3T3-L1 adipocyte mitochondrial potential changes, profiling panel, cell-based, JC-1 fluorescence, 3T3-L1 adipocytes, 24 h, 100 nL compound (AID 1168); conditions: JC-1 mitochondrial fluorescence, higher = more signal, called active from +8 up or from −8 down
# [8] = basal RPMI8226 mitochondrial membrane potential changes, profiling panel, cell-based, JC-1 fluorescence, 24 h, 100 nL compound (AID 1169); conditions: RPMI8226 myeloma, JC-1 mitochondrial potential fluorescence, higher = more signal
# [9] = basal MM1S mitochondrial membrane potential changes, profiling panel, cell-based, JC-1 fluorescence, 24 h, 100 nL compound (AID 1170); conditions: higher = more signal
# [10] = A549 lung cancer cell viability effects, profiling panel, resazurin fluorescence, 24 h, PK04 Diversity Set (AID 1171); conditions: higher = more signal, called active from +8 up or from −8 down
# Also: test concentration not given here.
SMILES,z-score [1],z-score [2],z-score [3],z-score [4],z-score [5],z-score [6],z-score [7],z-score [8],z-score [9],z-score [10]
C=CCC(OC(C)=O)[C@@H]1[C@@H](N(Cc2ccc(-c3cccc(C(F)(F)F)c3)o2)C(=O)c2ccc(C)cc2)c2cc(OCCCO)ccc2N1C(=O)Cc1ccc2ccccc2c1 (stereo not given in full),0.474,0.9,0.544,-0.886,0.707,2.75,0.417 (inactive),1.01,-0.554,0.379 (inactive)
CCC[C@@H]1C[C@@]1(CCC)[C@@H](NS(=O)(=O)c1cccc2cccnc12)c1ccc(Cl)cc1,1.54,-1.13,0.112,0.0781,-0.99,3.46,0.112 (inactive),0.137,-0.855,-0.132 (inactive)
NCCCCCCNC(=O)[C@@H]1C[C@@H]2C(=O)NCC(=O)N2[C@@H]1c1ccc(O)cc1,-1.17,0.544,-1.07,0.307,0.0172,-0.479,0.172 (inactive),-0.796,-0.365,-0.368 (inactive)
O=C(N1CCCCC1)[C@]1(Cc2ccccc2)N=C(c2ccc(OCCCO)cc2)O[C@@H]1c1ccccc1,-1.69,1.16,-2.04,-3.35,-4.43,-1.06,-0.515 (inactive),-1.26,-2.03,0.528 (inactive)
COC(=O)[C@@]1(Cc2ccc(F)cc2)[C@H]2c3cc(C(=O)N4CCCC4)n(Cc4ccc(S(C)(=O)=O)cc4)c3C[C@H]2CN1C(=O)c1ccccc1,0.0676,0.582,-0.035,-1.23,-1.35,2.11,-1.3 (inactive),0.611,-0.583,0.039 (inactive)
COc1ccc(/C=C/C=O)cc1,0.637,-0.243,0.0562,0.418,-1.22,0.555,0.754 (inactive),-0.464,-0.0737,-0.925 (inactive)
O[C@@H](Cc1ccccc1)[C@H]1C2C=CCCC=C2CN1Cc1cccc(Cl)c1 (stereo not given in full),0.675,-0.0495,1.31,-3.23,-2.25,-0.241,-0.173 (inactive),-0.771,-2.86,-0.462 (inactive)
COc1ccc([Si](C)(C)[C@@H]2[C@@H](CC(=O)N3CCC[C@H]3CO)O[C@]3(C(=O)N(c4ccccc4)c4ccccc43)[C@H]2C)cc1,1.61,0.93,-0.259,-0.011,0.17,1.29,-0.181 (inactive),-0.277,-0.544,1.13 (inactive)
COC(=O)[C@@]1(Cc2ccc(OC)cc2)[C@H]2c3cc(C(=O)N4CCCC4)n(CCN4CNCC4=O)c3C[C@H]2CN1C(=O)c1ccccc1,-0.215,0.0334,-0.137,-0.105,-2.17,0.696,-0.514 (inactive),-0.429,-0.162,-0.936 (inactive)
O=C1C[C@@](C(=O)NCCN2CCOCC2)(c2ccc([N+](=O)[O-])cc2)[C@@H](c2ccc(CO)cc2I)N1CC12CC3CC(CC(C3)C1)C2,-4.03,0.546,-5.11,-3.86,-4.39,-2.72,0.981 (inactive),-0.93,-2.17,-4.83 (inactive)
CCc1cccc(NC(=O)O[C@H]2[C@H](OC(=O)Nc3ccccc3-c3ccccc3)[C@@H](OC(=O)Nc3ccccc3-c3ccccc3)[C@@H](OC)O[C@@H]2CO)c1,-4.21,0.175,-4.64,-3.46,-4.11,-1.11,1.66 (inactive),-1.1,-1.91,-6.15 (inactive)
C=C(C)[C@@H]1CC=C(C(O)C2C=CC3C(=O)N(C)C(=O)C3N2Nc2ccccc2)CC1 (stereo not given in full),-0.889,-1.16,-0.651,-1.36,0.0835,-0.9,4.5 (inactive),-0.334,-0.0333,0.392 (inactive)
COC(=O)[C@@]1(Cc2ccc(F)cc2)[C@H]2c3cc(C(=O)N4CCCC4)n(CCCNc4ncc(C(F)(F)F)cc4Cl)c3C[C@H]2CN1C(=O)c1ccccc1,-0.386,-0.68,0.0224,-1.48,-1.13,1.12,-1.8 (inactive),-0.501,-1.2,-0.733 (inactive)
COCCOC(=O)N1C(=O)[C@@]2(c3cc(C#Cc4ccc(OC)cc4)ccc31)[C@H](c1ccc(OCCO)cc1)N1[C@H](c3ccccc3)[C@H](c3ccccc3)OC(=O)[C@H]1[C@@H]2C(=O)N1CCN(c2ncccn2)CC1,-0.76,0.901,-0.169,-0.624,-0.412,0.548,2.18 (inactive),-0.351,-0.857,-0.0439 (inactive)
O=C(c1ccccc1)N1Cc2ccccc2C[C@@]2(COC(c3ccc(OCCCO)cc3)=N2)C1=O,0.603,0.697,0.81,-0.516,0.0855,1.47,-0.768 (inactive),-0.676,0.392,2.08 (inactive)
